Bioassay records as filed in PubChem.
NPC1 promoter act: activators of NPC1 promoter. Huh7 NPC1 promoter luciferase reporter, 24 h. Potency, µM (series often up to 9.22 µM), for inactives: at the highest dose activation, most hits filed as activators. 320,000 tested, 2.4% active. AID 485313; further: % of control where 0% means no effect; nearly all actives have a fitted effect of over 60% in size
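Stably transfected Huh7 (NPC1 promoter→luciferase), 1500 cells/well in Opti-MEM + 10% FBS, 2 h settle, then compound 24 h at 37 °C. Luminescence after 10 min with Amplite reagent.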
SMN2 splice up: increases expression of the SMN2 splice variant. HEK293 SMN2-luciferase splicing reporter, luminescence, 30-36 h. Potency, µM (titrated, usually from 46.1 µM), for inactives: at the top dose activity change, positive = activation, most hits filed as activators. 210,000 tested, 2.8% active. AID 1458; further: % of control where 0% means no effect; nearly all actives have a fitted effect of over 55% in size
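HEK293 cells carry an SMN2 minigene-luciferase reporter in which exon 7 inclusion puts luciferase in frame. Cells were seeded at 2000 cells/well, attached for 10-12 hours, then exposed to compounds for 30-36 hours at 37C before ONE-Glo luminescence.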
Rab9 promoter act: activates the Rab9 promoter; Huh7 Rab9 promoter-luciferase reporter, luminescence, 24 h; Potency, µM (top dose mostly 9.22 µM), without a hit: at the highest dose activation, negative = inhibition, actives largely listed as activators; 320,000 tested, 2.8% active; AID 485297; further: % of control where 0% means no effect; nearly all actives have a fitted effect of over 60% in size
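Huh7 cells stably carrying a Rab9 promoter-luciferase reporter, 1500 cells per well in OP-MEM I with 10% FBS, treated with compound 24 hours at 37C. Luciferase activity read by luminescence after 10 minutes with Amplite reagent.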
p53 reactivator: restores transcriptional activity of mutant p53; Potency, µM (titrated, usually from 92.2 µM), without a hit: top-dose activity change, positive = activation, most hits filed as activators; 320,000 tested, 0.063% active; H1299 p53-A138V BP100-luciferase reporter, luminescence, 24 h; further: % of control where 0% means no effect; nearly all actives have a fitted effect of over 45% in size
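p53-null H1299 cells stably carrying temperature-sensitive p53-A138V and a BP100-luciferase reporter were pinned with compounds (4-point, 1:5 series) and held 24 hrs at 37 deg C. Luminescence was read 10 min after detection reagent.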
ELG1 genotoxic: inducers of genotoxicity in HEK293T ELG1-luciferase cells. 330,000 tested, 1.3% active. AID 504466. HEK293T ELG1-luciferase reporter, luminescence, 16 h. Potency, µM (doses to about 46 µM), for inactives: at the top dose activity change, positive = activation, actives largely listed as activators; further: % of control where 0% means no effect; nearly all actives have a fitted effect of over 60% in size
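Cells (2,000/well) expressing the ELG1-luciferase fusion are dosed by pin tool and kept 16 hr at 37 °C, 5% CO2. Signal comes from ONE-Glo luciferase reagent after 30 min at room temperature.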
FLuc modulator: firefly luciferase modulation, counter-screen for miR-21 project; AID 588342; purified FLuc, Km substrates, luminescence inhibition; P08659; Potency, µM (top dose mostly 57.5 µM), without a hit: at the top dose activity change, negative = inhibition, hits mostly inhibitors; 360,000 tested, 6.9% active;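 further: plate controls were vehicle for no effect and reference inhibitor for full effect; nearly all actives have a fitted effect of over 55% in size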
Target sequence (P08659 whole entry, looked up): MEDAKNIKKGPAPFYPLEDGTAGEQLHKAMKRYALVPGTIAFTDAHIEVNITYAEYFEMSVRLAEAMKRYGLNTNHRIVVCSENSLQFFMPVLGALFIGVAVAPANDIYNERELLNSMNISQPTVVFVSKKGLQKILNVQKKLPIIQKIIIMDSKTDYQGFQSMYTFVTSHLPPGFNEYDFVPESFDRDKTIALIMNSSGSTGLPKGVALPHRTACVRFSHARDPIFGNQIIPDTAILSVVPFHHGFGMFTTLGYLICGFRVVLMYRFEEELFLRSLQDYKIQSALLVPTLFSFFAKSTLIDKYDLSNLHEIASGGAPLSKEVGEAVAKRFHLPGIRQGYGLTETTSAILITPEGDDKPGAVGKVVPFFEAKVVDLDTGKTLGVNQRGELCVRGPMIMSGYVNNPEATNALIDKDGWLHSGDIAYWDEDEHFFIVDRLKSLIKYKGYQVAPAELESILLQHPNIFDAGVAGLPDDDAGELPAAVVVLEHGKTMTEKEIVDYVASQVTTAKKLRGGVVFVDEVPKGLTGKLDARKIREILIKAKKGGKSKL
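Biochemical qHTS of compounds, final roughly 60 µM downward over six points, against 10 nM purified firefly luciferase using Km concentrations of substrates (10 uM D-luciferin, 10 uM ATP) in Tris acetate pH 7.5 buffer; luminescence output.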
* hit, by the source's call; ? = inconclusive; nt = no result given; [ ] = remark or other dose. Most compounds without a hit are left out; they make up all but 7.3% or so of the library. The call rests on the fitted dose curve; in most records, active means well fitted curve in the direction sought with a large enough effect; inconclusive means small, poorly fitted or top-dose-only effect, or another doubt; inactive means no such curve, though single readings can be large; an effect the other way counts as inactive or inconclusive. Potency means the concentration at half of the fitted maximal effect.

SMILES | NPC1 promoter act | SMN2 splice up | Rab9 promoter act | p53 reactivator | ELG1 genotoxic | FLuc modulator
COc1cc2c(cc1NC(=O)c1ccccc1C)n(C)c(=O)n2C | nt | -2% | nt | nt | nt | -1%
COc1ccc(C(=O)COC(=O)c2ccccn2)cc1OC | -2% | nt | -2% | 7% | 2% | -10%
CN1CCN(C(=O)/C=C/c2ccc3c(c2)OCO3)CC1 | 1% | 1% | 13% | 22% | 3% | -4%
COc1ccc(/C(C#N)=C/c2ccccn2)cc1 | 2µM* | nt | 1.4µM* | ? | ? | 4.8µM*
Cc1cccc(-c2nnc(SCCC(=O)O)o2)c1 | nt | -15% | nt | nt | nt | 11µM*
CC1CCN(C(=O)Nc2cccc(NC(=O)N3CCC(C)CC3)c2)CC1 | 10% | 5% | 0% | 1% | 2% | 15µM*
CC(=O)Nc1ccc2nc(NC(=O)c3cccs3)sc2c1 | 0.63µM* | nt | 0.32µM* | ? | ? | 2.1µM*
CCCc1nn(C)c(C(=O)Nc2ccc(C(C)(C)C)cc2)c1Cl | -5% | -4% | -3% | 10% | -3% | ?
COc1ccc(C(C(=O)NC2CCCC2)N(C(=O)Cc2cccs2)C2CC2)cc1OC (stereo unspecified) | -10% | nt | 2% | -2% | 11% | 3%
CC1CCc2c(sc(NC(=O)C3CCCO3)c2C#N)C1 (stereo unspecified) | 3.5µM* | 11µM* | 3.2µM* | 8% | ? | 11µM*
COc1ccc(C2(c3ccc(OC)cc3)NC(=O)N(CC(=O)Nc3ccc(OC(F)F)cc3)C2=O)cc1 | 0% | nt | -1% | 1% | -18% | -2%
Cn1c(C(=O)NCCc2ccccc2)cc2c(=O)n3ccccc3nc21 | nt | nt | nt | nt | nt | -7%
Cc1cc(=O)n2nc(N3CCC(C(=O)Nc4ccc(C)c(Cl)c4)CC3)sc2n1 | nt | 5% | nt | nt | nt | -4%
CCN(CCCNC(=O)CN1C(=O)COc2ccc(S(=O)(=O)N3CCC(C)CC3)cc21)Cc1ccccc1 | -3% | nt | -3% | -7% | 2% | 2%
Cn1ncc(C#N)c1NC(=O)c1cc(-c2ccccc2Cl)on1 | 15% | 6% | 8% | 2% | 3% | 27µM*
CCn1c(/C=C/c2ccccc2C)nc2ccccc2c1=O | 0% | nt | 3% | 2% | 5% | ?
C[C@]12CC[C@H]3c4ccc(O)cc4CC[C@@H]3[C@H]1CC[C@@H]2OC(=O)CCc1ccccc1 | nt | 6%[9.22 µM] | nt | nt | nt | nt
Cc1ccc(OC(=O)c2ccc(S(=O)(=O)N(C)C)cc2)c(-n2nc3ccccc3n2)c1 | 4µM* | ? | 1.4µM* | ? | ? | ?
COC(=O)N1CCC2(CC1)CN(C(c1ccccc1)c1ccccc1)C2 | nt | 2% | nt | nt | nt | nt
COC(=O)Cn1c(C(=O)N(C)C)cc2c1C[C@H]1CN(C(=O)c3ccccc3)[C@@](Cc3ccc(OC)cc3)(C(=O)OC)[C@@H]21 | nt | -2% | nt | nt | nt | nt
CCOC(=O)c1c(S(=O)(=O)N2CCCC(C(=O)N3CCN(c4cccc(C)c4C)CC3)C2)c(C)n(C)c1C (stereo unspecified) | nt | nt | nt | nt | nt | -3%
CCC(=O)Nc1ccc(-c2nc3ncccc3o2)cc1C | nt | ? | nt | nt | nt | -18%
Cc1csc(NC(=O)c2cc3c(C)nn(Cc4ccccc4Cl)c3s2)n1 | -2% | -47% | -4% | -11% | -5% | 11µM*
Cc1cc(O)cc2c1C(=O)/C(=C/c1ccco1)O2 | ? | nt | -2%[1.84 µM] | ? | 22% | 12µM*
Cc1ccc(C(=O)NCc2ccc(N(C)C)cc2)cc1NC(=O)c1nsc2ccccc12 | nt | nt | nt | nt | nt | -13%
SMILES | NPC1 promoter act | SMN2 splice up | Rab9 promoter act | p53 reactivator | ELG1 genotoxic | FLuc modulator
CCS(=O)(=O)n1nc(-c2ccccc2)cc1N | 5% | -1% | 1% | 1% | 0% | 0%
O=[N+]([O-])c1ccc(Cl)cc1N1CCOCC1 | -8% | nt | -13% | 0% | 0% | 0%
Cc1cccc(Cn2c(=O)n(-c3ccc(Cl)c(Cl)c3)c(=O)c3c(C)c(C)sc32)c1 | nt | -14% | nt | nt | nt | -3%
COc1ccc(NC(=O)c2cccs2)cc1OC | 20% | nt | 24% | 18% | 23µM* | ?
CN(C)c1ccc(C2Nc3ccccc3C(=O)N2CCCN2CCOCC2)cc1 (stereo unspecified) | 7% | nt | 19% | 8% | 12% | 4.8µM*
Cc1ccc(NC(=O)c2cc3ccccc3o2)cc1S(=O)(=O)N(C)C | 3.2µM* | 13µM* | 2.5µM* | ? | 2.6µM* | 0.85µM*
CCCCNC(=O)Nc1ccccn1 | 0% | 5µM* | -1% | 3% | 0% | -2%
COc1cc(/C=C2\SC(c3ccc(C)cc3)=NC2=O)cc(OC)c1O | -2% | 27% | -18% | -3% | 3% | 6.7µM*
CC(C)(C)c1ccc(C(=O)Nc2cccc(S(=O)(=O)NC3=NCCC3)c2)cc1 | 2.5µM* | nt | ? | ? | 3% | 0.13µM*
Oc1[nH]c2ccccc2c1N=Nc1nc(Nc2ccccc2)nc(N2CCOCC2)n1 | -11% | nt | -9% | -1% | -12% | ?
CCn1c(CN2CCCCC2)nc2cc(NC(=O)c3cccc([N+](=O)[O-])c3)ccc21 | nt | nt | nt | nt | nt | -1%
Fc1ccc2[nH]c(-c3cccs3)cc2c1 | nt | -2% | nt | nt | nt | ?
CC(=O)c1cccc(OCc2cc(C(=O)N3C[C@@H](C)O[C@@H](C)C3)no2)c1 | ? | nt | ? | ? | ? | 15µM*
C/C(=N\NC(=O)c1n[nH]c2c1CCC2)c1ccco1 | ? | nt | 0.5µM* | 5% | ? | 2.7µM*
O=C(NCc1cccc(F)c1)c1ccc(NC(=O)c2nsc3ccccc23)cc1 | nt | nt | nt | nt | nt | 4.8µM*
COc1ccc(-c2nc3ccccc3o2)cc1NC(=O)COc1cc(C)cc(C)c1 | nt | nt | nt | nt | nt | -6%
NC(=O)c1ccccc1NC(=O)/C=C/c1ccc(Cl)cc1 | 1.8µM* | 13µM* | 2.5µM* | 22% | 3.7µM* | 1.7µM*
O=C(CSc1nnc(-c2ccccn2)o1)Nc1ccccc1Cl | ? | nt | 0.56µM* | ? | ? | 0%
CCC(=O)N(CC)c1nc(-c2ccc(OC)cc2)cs1 | 4.5µM* | 7% | ? | ? | 7% | 15µM*
CC(=O)Nc1ccc(C(=O)Nc2cc(C)on2)cc1 | 5% | nt | 10% | 7% | 11% | -4%
O=C(NCCCn1ccnc1)/C(=C\c1ccc(Br)cc1)NC(=O)c1ccccc1F | -3% | nt | 2% | 2% | -7% | -4%
O=C(Nc1ccccc1)Nc1cccc2nsnc12 | 4.5µM* | 11µM* | 3.2µM* | 8% | ? | 7.6µM*
Cc1cc2ncc(-c3ccc(Cl)cc3)cn2n1 | 3.5µM* | 11µM* | 1.4µM* | 10% | ? | 2.7µM*
CCCCOC(=O)Nc1ccc(C(=O)OC)cc1 | ? | -2% | ? | ? | ? | 12µM*
